Among all 59,000 compounds or so, about 6,500 (11%) were called active. Another 15% or so got no clear call; they are omitted. Rule as the data show it: active = max dye-equivalent concentration above about 10 nM; inconclusive = mostly about 1.1 nM to 9.6 nM; inactive = weaker than that. The entries come from a sample that favours actives as a whole.
Assay: qHTS Assay for Spectroscopic Profiling in A350 Spectral Region
Details: Compound autofluorescence, 340/450 nm, Alexa 350 dye-equivalents; stronger effect = higher value

SMILES | max dye-equivalent concentration
COc1cccc(NC(=O)C2CCCN2C(=O)OCc2ccccc2)c1 (centres undefined) | inactive
N#Cc1cccc(-c2ccc3ncnc(NCc4cccs4)c3c2)c1 | inactive
Cc1ccc(Cn2c(C)nc3c(c2=O)c2nc4ccccc4nc2n3Cc2ccco2)cc1 | 1000 nM (active)
Cc1cc(NC(=O)COC(=O)c2ccc(F)c(S(=O)(=O)N3CCOCC3)c2)no1 | inactive
N#Cc1ccccc1-c1ccc2ncnc(NCc3cccnc3)c2c1 | inactive
Cc1nn(-c2ccccc2)c(C)c1C(=O)OCC(=O)NC(=O)NC1CCCCC1 | inactive
O=C(Nc1nsc(-c2ccccc2)n1)c1ccncc1 | inactive
CC(=O)N1CCN(c2ccc(NCc3ccc(C(C)C)cc3)cc2)CC1 | inactive
Cc1cc2nc(-c3ccc(NC(=O)c4cccnc4)cc3)oc2cc1C | 90 nM (active)
Cc1cc(C)c2c(n1)nn1c(N3CCOCC3)cc(C)nc21 | 7500 nM (active)
CCOC(=O)CSc1nc2c(c(=O)n(Cc3ccccc3Cl)c(=O)n2C)n1C | inactive
COc1ccc(CCNC(=O)C2CCN(c3nn4c(=O)cc(C)nc4s3)CC2)cc1OC | inactive
Cc1ccc(C(=O)COc2cccc(NC(=O)c3ccco3)c2)cc1 | inactive
CCOc1c(N2CCCCC2)c(=O)c1=O | inactive
NS(=O)(=O)c1cc2c(cc1Cl)NC(C(Cl)Cl)NS2(=O)=O (centres undefined) | 7200 nM (active)
CCCCC(=O)Nc1ccc2c(c1)OCCO2 | inactive
CCOC(=O)c1cccc(NC(=O)CCc2c(C)nc3ncnn3c2C)c1 | inactive
CC(=O)N(Cc1cccs1)C1CCOC(C)(C)C1 (centres undefined) | inactive
CCn1c(SCC(=O)NCC2CCCO2)nc2cc(S(=O)(=O)N3CCCCC3)ccc21 (centres undefined) | inactive
Cc1ccc(OCC(=O)Nc2ccc(-c3nc4ncccc4o3)cc2)cc1 | 25 nM (active)
O=C(CSc1nc2ccccc2o1)N1CCN(c2ccc(Cl)cc2)CC1 | inactive
CCc1nnc(NC(=O)C2CCCN2S(=O)(=O)c2ccccc2)s1 (centres undefined) | 16 nM (active)
Cc1cc(C(=O)OCC(=O)c2c(N)n(C)c(=O)n(C)c2=O)c(C)o1 | inactive
CCOC(=O)N1CCC(NC(=O)C(C)n2c3ccccc3c3cnn(C)c(=O)c32)CC1 (centres undefined) | inactive
CCCN1C2=C(C(=O)CCC2)C(c2ccc(O)c(Br)c2)C2=C1CCCC2=O | 81 nM (active)

SMILES | max dye-equivalent concentration
COc1ccc(CC(=O)Nc2nc3n(n2)C(c2ccccc2)CC(=O)N3)cc1OC (centres undefined) | inactive
CCc1nc(Nc2ccc3nccnc3c2)c2oc3ccccc3c2n1 | 82 nM (active)
COc1ccc2c(c1)CCc1c(C(=O)N3CCc4ccccc4C3)noc1-2 | inactive
CN(Cc1ccccc1)c1nc2c(c(=O)[nH]c(=O)n2C)n1CCSc1nc2ccccc2[nH]1 | inactive
O=C(CSc1nc2cc3c(cc2c(=O)n1CCC1=CCCCC1)OCO3)NCc1ccco1 | inactive
CC[C@@H]1Cc2cc(O)ccc2C2=C1c1ccc(O)cc1C[C@H]2CC | 260 nM (active)
O=c1oc2c(CN3CCCCC3)c(O)ccc2c2c1CCCCC2 | 13000 nM (active)
O=C1c2ccccc2C(O)N1Cc1ccccc1 (centres undefined) | 26 nM (active)
O=C(CN1CCOCC1)N1CCCc2c1c(=O)oc1ccc(OCc3ccccc3)cc21 | 41 nM (active)
CCCSc1nc2c(c(=O)[nH]c(=O)n2C)n1CCc1ccccc1 | inactive
COc1cccc(-c2nc(Nc3ccncc3)c3ccccc3n2)c1 | inactive
CCOc1cc2[nH]c(=S)n(CCCN3CCCC3=O)c(=O)c2cc1OCC | inactive
c1ccc(-n2nnnc2N2CCOCC2)cc1 | inactive
Cc1cc(C)c(C(=O)CN2C(=O)CCC2=O)cc1C | inactive
Cc1c(NC(=O)c2cccnc2)c(=O)n(-c2ccccc2)n1C | inactive
c1ccc(-c2[nH]ncc2-c2nc3ccccc3[nH]2)cc1 | inactive
COc1ccc(-c2nc3n(c2Br)CCC3)cc1 | inactive
O=S(=O)(c1cccs1)N1CCN(Cc2ccccc2)CC1 | inactive
Cc1ccc2nc(CC(=O)c3ccc4ccccc4c3)c(=O)[nH]c2c1 | inactive
CCOc1ccccc1-n1c(SCC(=O)N2CCCC2)nnc1-c1ccoc1C | inactive
S=c1c2[nH]cnc2ncn1CCSc1ncnc2nc[nH]c12 | inactive
Cn1c(=O)c(-c2ccccc2)nc2cnc(N3CCNCC3)nc21 | 320 nM (active)
CCCn1c(SCC(=O)N2CCc3ccccc32)nnc1-c1ccncc1 | inactive
O=C(Nc1cccc(-c2nnc(-c3ccccc3)o2)c1)C1CCCO1 (centres undefined) | inactive
COc1ccc(C(=O)NCc2cn3ccccc3n2)cc1 | inactive

SMILES | max dye-equivalent concentration
CC(C)CCNC(=O)C1CCCN(S(=O)(=O)c2ccc(F)cc2)C1 (centres undefined) | inactive
Cc1nnc(N(Cc2ccco2)C(=O)c2ccno2)s1 | inactive
COc1ccc(C(=O)N2CCC[C@@]3(CCN(C(=O)NC(C)C)C3)C2)cc1 | inactive
C[C@@H](Nc1nc(-c2ccccc2)nc2c1oc1ccccc12)C(=O)O | inactive
CC(=O)c1cccc(NC(=O)N2CCCC2C(=O)NCCC(C)C)c1 (centres undefined) | inactive
O=C1C2(c3ccccc3)CN(CCCO)CC1(c1ccccc1)CN(CCCO)C2 | inactive
COC(=O)c1nc(NC(=O)c2ccc(Cl)cc2)n[nH]1 | inactive
CCCn1c(SCC(=O)Nc2cccc(C(=O)OCC)c2)nnc1-c1ccoc1C | inactive
CC(C)C(=O)Nc1cccc(C(=O)Nc2ccc3c(c2)OCO3)c1 | inactive
Clc1cccc(Cl)c1Cn1nnc(-c2cccs2)n1 | inactive
O=C(c1ccco1)N1CCC2(CC1)CN(c1ncccn1)C2 | inactive
C=C(Br)Cn1c(CCCC)nc2ccccc21 | inactive
Cc1cc(=O)oc(C)c1C(=O)NC1CC(C)(C)NC(C)(C)C1 | inactive
COc1cc(-c2noc(C3CCCN(S(=O)(=O)c4cccc(Cl)c4)C3)n2)cc(OC)c1OC (centres undefined) | inactive
Cc1ccc(-c2noc(CN3CCN(Cc4ccccc4)CC3)n2)cc1 | inactive
CCOc1ccccc1Oc1cn[nH]c1-c1ccc(OC)cc1O | inactive
COc1ccc(N(CC(=O)NC(C)(C)C)C(=O)c2ccco2)cc1 | inactive
O=S(=O)(c1ccccc1)N(CC(O)CN1CCCCC1)c1ccccc1 (centres undefined) | inactive
CCc1c(C)nc(N2CCN(Cc3ccccc3)CC2)[nH]c1=O | inactive
COc1ccc(OC)c(NC(=O)CSc2nc3cccnc3n2C)c1 | inactive
Oc1ccccc1CNCc1ccccc1O | inactive
O=C1CC(c2cccc(Br)c2)C2=C(CCCC2=O)N1 (centres undefined) | 44 nM (active)
Cc1cccc(-c2noc(-c3ccc(F)cc3)n2)c1 | inactive
CCOC(=O)Nc1ccc2c(c1)N(C(=O)CN1CCN3CCCC3C1)c1ccccc1CC2 (centres undefined) | inactive
